Bioassay records as filed in PubChem BioAssay.
MEKK3 PB1 HTS: MEKK3-MEK5 PB1 interaction, increase or decrease. bead-based flow cytometry, Alexa488-MEK5 binding to MEKK3; actives lie on both sides; 0 = blocked by unlabeled MEK5, 100 = vehicle. hit rate 1.4% among 290,000. Q99759. binding response (% of control), % at 10 µM;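 active means binding response more than 3 SD above or below the average of its plate-row segment, actives on both sides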;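 further: Alexa488 bead fluorescence after subtracting the streptavidin-only scavenger bead signal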
MEKK2mut PB1 HTS: signal of MEK5 binding to mutant human MEKK2 PB1 domain; hit rate 0.35% among 290,000; percent response, % at 10 µM; bead flow cytometry, Alexa488-MEK5 binding to MEKK2 mutant; AID 1530; in the data active means percent response above about 24%, passing the limit was not always enough
MEKK2 WT-MEK5: raises or lowers MEK5 binding to wildtype human MEKK2 PB1 domain. Q9Y2U5. AID 1531. bead flow cytometry, Alexa488-MEK5 binding to MEKK2 WT; actives lie on both sides. binding response (% of control), % at 10 µM. hit rate 1.1% among 290,000; in the data active means binding response below about 67% or above about 130%
GRK2 inh: human GRK2 inhibition via aptamer displacement | bead flow cytometry, FAM-aptamer displacement from GRK2 | inhibition of aptamer binding, % at 10 µM | hit rate 0.59% among 330,000;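 active means inhibition of aptamer binding above 40%, roughly 3 SD of noise, on plates passing a quality check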;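 further: median bead fluorescence of bound FAM aptamer so fluorescent compounds give negative values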
Target sequence (P25098 whole entry, looked up): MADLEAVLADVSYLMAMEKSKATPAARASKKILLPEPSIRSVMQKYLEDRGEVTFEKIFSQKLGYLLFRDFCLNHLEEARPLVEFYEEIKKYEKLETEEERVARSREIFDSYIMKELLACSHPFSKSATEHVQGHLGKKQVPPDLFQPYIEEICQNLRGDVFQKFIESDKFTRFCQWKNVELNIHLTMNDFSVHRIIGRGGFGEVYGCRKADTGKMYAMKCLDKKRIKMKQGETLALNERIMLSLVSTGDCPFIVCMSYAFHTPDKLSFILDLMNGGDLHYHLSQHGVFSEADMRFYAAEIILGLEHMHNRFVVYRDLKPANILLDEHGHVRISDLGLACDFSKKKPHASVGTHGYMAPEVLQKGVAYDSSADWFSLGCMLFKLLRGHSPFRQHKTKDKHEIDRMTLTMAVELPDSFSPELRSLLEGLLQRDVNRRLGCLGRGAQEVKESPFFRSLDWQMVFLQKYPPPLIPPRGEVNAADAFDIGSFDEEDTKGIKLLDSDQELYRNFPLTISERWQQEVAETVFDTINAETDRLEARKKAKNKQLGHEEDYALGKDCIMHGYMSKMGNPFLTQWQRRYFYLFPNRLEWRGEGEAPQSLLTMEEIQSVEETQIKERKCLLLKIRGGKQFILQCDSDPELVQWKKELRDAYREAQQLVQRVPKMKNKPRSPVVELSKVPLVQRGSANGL
MEKK2wt confirm: raises or lowers MEK5 binding to wildtype human MEKK2, retest; bead flow cytometry, Alexa488-MEK5 binding to MEKK2 WT; actives lie on both sides; binding response (% of control), % at 10 µM; hit rate 2.4% among 5,900; shares compounds with MEKK3 PB1 HTS; in the data active means binding response below about 16% or above about 210%; inactive means in between
MEKK2mut-MEK5: signal of MEK5 binding to mutant human MEKK2, retest; shares compounds with MEKK3 PB1 HTS; bead flow cytometry, Alexa488-MEK5 binding to MEKK2 mutant; percent response, % at 10 µM; hit rate 2% among 5,900; AID 1893; in the data active means percent response mostly above about 71%, no sharp cut-off; inactive means mostly below about 38%;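 further: higher means compound restores mutant binding toward wildtype level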
MEKK3-MEK5 inh: confirmation of inhibitors of MEK5 binding to human MEKK3 | hit rate 1.8% among 5,900 | bead flow cytometry, Alexa488-MEK5 binding to MEKK3; active compounds read low | binding response (% of control), % at 10 µM | shares compounds with MEKK3 PB1 HTS;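 active means binding response below 72% of control, or above a set upper limit, though filed actives all read lower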;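 further: 100% = DMSO only wells and 0% = binding blocked by excess unlabeled MEK5; lower values mean stronger disruption of MEK5 binding to MEKK3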
The depositor's hits bear a star; . = no result given; [ ] = dose if it differs, or a comment. Hits are enriched below; roughly 2.5% of the tested compounds scored in any of these assays.

SMILES	MEKK3 PB1 HTS	MEKK2mut PB1 HTS	MEKK2 WT-MEK5	GRK2 inh	MEKK2wt confirm	MEKK2mut-MEK5	MEKK3-MEK5 inh
N#Cc1ccc(Cn2c(=O)c(C#N)c3n(c2=O)CCC3)cc1	0.0*[inhibitor]	-21	0.0*[inhibitor]	4	106	6	104
CC1(C(=O)O)CCC(C(=O)Nc2ccc(F)cc2)C1(C)C (stereo not drawn)	100	1	101	0	.	.	.
CCCCCCCCCCOC(=O)Cn1c(COc2cccc(C)c2)[n+](C)c2ccccc21	123*	112*	402*	.	254*	90*	109
O=C(C[n+]1ccc(CCSc2ccc(F)cc2)cc1)c1ccccc1	93	249*	61*	0	149	27	101
COc1cccc(NC(=O)N2CCN(c3cccc(C)c3C)CC2)c1	0.0*[inhibitor]	-17	0.0*[inhibitor]	2	98	0	103
COc1cc(CCCN2C(=S)NC[C@@H]2Cc2ccccc2)cc(OC)c1OC	1.0*[inhibitor]	2	0.0*[inhibitor]	0	102	0	104
COc1ccc(CNc2nc(-c3cccnc3)nn2C(C)=O)cc1	5.0*[inhibitor]	-42	7.0*[inhibitor]	0	107	2	106
CC(=O)c1cccc(N(C(=O)Cn2nnc3ccccc32)C(C(=O)NCC2CCCO2)c2ccc(N3CCOCC3)cc2)c1 (stereo not drawn)	101	-13	89	2	.	.	.
CCOC(=O)Cc1csc(NC(=O)Cc2ccc([N+](=O)[O-])cc2)n1	132*	1	102	6	125	10	111
COC(=O)c1ccc(N=C2S/C(=C\c3cc(C)n(-c4cccnc4)c3C)C(=O)N2C)cc1	107	1	102	4	.	.	.
Nc1nnc(CSCc2ccc(Cl)cc2Cl)s1	130*	1	106	0	100	1	98
COCCCNC(=O)c1cc2cc([N+](=O)[O-])cc(OC)c2oc1=O	39*[inhibitor]	-16	51	0	105	5	105
Cc1ccc(-c2ccccc2)n1-c1cccc(C(=O)O)c1	99	-5	101	0	.	.	.
COc1ccc(CNC(=O)CN(C)S(=O)(=O)c2ccc3c(c2)OCCO3)cc1OC	.	.	.	0	.	.	.
CCN1CCN(C(=S)Nc2ccc(Cl)c(Cl)c2)CC1	64*[inhibitor]	-3	62*[inhibitor]	3	111	10	104
COc1ccc(/C=C(/NC(=O)/C=C/c2ccccc2)C(=O)N2CCOCC2)cc1	149*	1	108	0	108	7	106
CCN1C(=O)C2(C(C(=O)c3cc4ccccc4o3)=C(O)C(=O)N2CCCN2CCOCC2)c2ccccc21 (stereo not drawn)	98	2	98	2	.	.	.
Cc1nc2c3cc(F)ccc3n(Cc3ccccc3F)c2s1	140*	-1	109	5	89	-16	89
CC1(C)c2[nH]c3ccccc3c2C[C@H]2C(=O)N(Cc3cccc(F)c3)C(=O)N21	100	-5	94	1	.	.	.
COc1cccc(CNc2cc(C)ccn2)c1O	100	27*	100	3	97	-10	98
O=C(Nc1ccccc1OC(F)F)c1cccc(S(=O)(=O)N2CCCC2)c1	102	-9	96	2	.	.	.
CCCCOc1ccc(Cl)cc1CSc1n[nH]c(C)n1	94	-3	100	0	.	.	.
CC(=O)N1/C(=C/c2ccc(N(C)C)cc2)C(=O)c2ccccc21	55	-12	36*[inhibitor]	.	38	-20	83
Cn1c(=O)c2c(nc(NCC3CCCC(CN)C3)n2Cc2ccc(Cl)cc2Cl)n(C)c1=O (stereo not drawn)	104	30*	141*	0	185	48	109
CCSC1=NCCN1S(=O)(=O)c1ccccc1	50*[inhibitor]	-16	58	0	103	-2	106
SMILES	MEKK3 PB1 HTS	MEKK2mut PB1 HTS	MEKK2 WT-MEK5	GRK2 inh	MEKK2wt confirm	MEKK2mut-MEK5	MEKK3-MEK5 inh
Cc1cc(C)cc(NC(=S)N2CCN(c3ncc(C(F)(F)F)cc3Cl)CC2)c1	94	-4	98	0	.	.	.
O=C(O)c1cc(-c2ccncc2)nc2ccc(F)cc12	99	4	104	.	.	.	.
NC(=O)c1ccc(NS(=O)(=O)c2ccc3ccccc3c2)cc1	100	11	100	5	.	.	.
CCC[C@@H]1C[C@@H](C(=O)N[C@@H](C2O[C@H](SC)[C@H](O)[C@@H](O)[C@H]2O)[C@H](C)Cl)N(C)C1 (stereo partly drawn)	50*[inhibitor]	1	54	0	97	-6	101
Cc1ccc(OCC(O)CNC2CCCC2)c(C)c1 (stereo not drawn)	103	2	109	0	.	.	.
O=C(O)CCC(=O)Nc1ccc(Cc2ccc(NC(=O)CCC(=O)O)c(O)c2)cc1O	111	4	107	1	.	.	.
O=C(c1ccc2c(c1)OCO2)N1CCN(c2ccc(F)cc2)CC1	100	-2	96	0	.	.	.
CNC[C@@H](CC1CCCCC1)NC[C@H](CC(C)C)NCCc1cccc(C(F)(F)F)c1	109	33*	234*	.	159	36	107
CN1CCN(Cc2cc(Cl)c3cccnc3c2OC(=O)c2cccs2)CC1	72*[inhibitor]	-1	94	0	105	-1	100
COc1ccc(N(C(=O)c2cccnc2)S(=O)(=O)c2ccc3c4c(cccc24)C(=O)N3C)cc1	104	1	102	1	.	.	.
CCOCc1c(C(=O)OCC(=O)Nc2ccc(C)c(S(=O)(=O)N(C)C)c2)oc2ccccc12	135*	0	110	0	105	-2	103
COc1cccc(OC)c1NC(=O)NC(=O)c1c(OC)c(Br)cc([N+](=O)[O-])c1OC	101	-2	99	2	.	.	.
COc1cc2c(cc1NC(=O)Nc1ccccc1)oc1ccccc12	105	18	140*	0	157	16	96
